Reference: PubChem BioAssay

These molecules were tested on XIP peptide (Xip251-270) (assay: compounds binding XIP fragment 251-270 – biochemical, small-molecule microarray, fluorescence 635/667 nm, 0.5 µg/mL protein, primary screen (AID 1183)). Conditions: fluorescence 635 nm, higher = more signal.

SMILES | composite z-score
COC(=O)NCC=Cc1nc(CCC=CC(=O)O[C@H]2CC3CC(=O)O[C@@H](C=CCC(C)C)C[C@@H]4CC[C@H](C)[C@@H](C[C@@H](OC)C[C@H](C2)O3)O4)co1 | -1
CN1CCC(c2ccc(CO)cc2)=CC1c1cccs1 (centres undefined) | 0.171
CCOC(=O)[C@H]1CC=C2C(=O)Oc3ccccc3[C@@H]21 | 0.637
CCCc1cc2c(n1Cc1ccc(C)cc1)C(C)C1CN(C(=O)c3ccccc3)C(C)(C(=O)OC)C21 (centres undefined) | 0.73
CN1CCc2nc(CO)c(CO)cc2C1 | -0.446
CCc1cc2c(nc1CC)CCN(CCC(C)=NOC)C2 | -0.0832
C[C@@H]1OC=C2[C@@H](O)[C@H]3O[C@H]3C(=O)[C@]23[C@H]1[C@H]1C2=C([C@@H](O)[C@H]4O[C@H]4C2=O)[C@@H]3O[C@@H]1C | -0.465
COC(=O)[C@H]1[C@@H](O)[C@@]2(O)c3c(OC)cc(OC)cc3O[C@@]2(c2ccc(OC)cc2)[C@@H]1c1ccccc1 | 0.914
CCOC(=O)[C@H]1CC=C2C(=O)Oc3ccc(Br)cc3[C@@H]21 | 0.694
COC(=O)[C@H]1C(=O)c2ccccc2O[C@@](C(=O)OC)(c2ccccc2)[C@@H]1c1ccccc1 | 0.191
OCc1ccc(C2=CC(c3cccs3)N(Cc3cccc(OC(F)(F)F)c3)CC2)cc1 (centres undefined) | -0.0913
CCCC=C(CCC)[C@@H](NP(=O)(c1ccccc1)c1ccccc1)c1ccccc1 | 0.158
C=C(CC1(C(C)NP(=O)(c2ccccc2)c2ccccc2)CC1)c1ccccc1 (centres undefined) | 0.858
CCCC[C@@H]1C[C@H]1[C@@H](NP(=O)(c1ccccc1)c1ccccc1)c1ccc(Cl)cc1 | -0.337
